The values that follow come from PubChem BioAssay AID686978 (National Center for Advancing Translational Sciences (NCATS), 2013).

Where “and” joins values, the source holds several entries; their conditions need not be identical. Identical values can stand only once. In all, about 420,000 compounds went through this assay and about 64,000 (15%) were called active. About 27% were inconclusive and are not listed. Calls follow the shape of the dose curve; as a rule, active = well fitted inhibition curve with a large enough effect; inconclusive = small, poorly fitted or top-dose-only effect; inactive = flat fitted curve, though single readings scatter. The list is a sample of the results. A call without a number means that no potency is given here.
Potency is read from the fitted curve at half-maximal effect.

This experiment in a line: qHTS for Inhibitors of human tyrosyl-DNA phosphodiesterase 1 (TDP1): qHTS in cells in absence of CPT. Also: nearly all actives have a fitted effect of over 55% in size. The note with it: DT40 Tdp1-/- hTDP1 cells, no CPT, ATP luminescence, 48 h; activity change, negative = growth inhibition: at 46.2 µM (top of the series). In a few lines: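 DT40 Tdp1-/-;hTDP1 cells, no CPT (DMSO vehicle only), 400 cells/well; compounds pin-transferred; ≥48 hr, 37 °C; CellTiter-Glo 30 min RT dark, luminescence read.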
A general note: qHTS replaces the single test concentration by a dilution series.
In the case of `CN(CC(=O)O)S(=O)(=O)c1ccc2oc3ccccc3c2c1`, the Potency entry was “inactive”.
On to `Cc1cc(C)n(-c2ccc(NC(=O)C3CCCCN3C(=O)c3cccs3)cc2)n1` (centres undefined), for which the Potency result was “inactive”.
`CC(=C/c1ccccc1)/C=N/NC(=O)c1cc(C)oc1C`: the Potency entry is “inactive”.
In the case of `CCCc1cc(-c2n[nH]c(=S)n2Cc2ccccc2)cs1` it was 29.1 µM (active); in that of `CC(C)C(=O)Nc1c2c(nn1-c1ccccc1)CSC2`, “inactive”; in that of `Cc1ccc(-n2nc(C)c(C(=O)O)c2-n2cccc2)cc1`, “inactive”.
In the case of `Brc1ccc(-c2noc(-c3ccccc3)n2)o1` it was “inactive”; in that of `Oc1ccc2ccccc2c1C=Nc1ccccc1`, “inactive”; in that of `Cc1ccc(-n2c(SCC(=O)Nc3ncc(Cl)cc3Cl)nc3ccccc32)cc1`, 13 µM (active).
In the case of `COc1ccc(OC)c(C(=O)CSc2nnc(-c3cccs3)o2)c1` it was “inactive”; in that of `O=P(O)(O)OC[C@H](O)CO`, “inactive”.
`O=C(c1snnc1-c1ccccc1)N1CCOCC1`: the Potency entry was “inactive”.
In the case of `C/C=C/C=C/C(=O)O` it was “inactive”.
Next, `O=C(Nc1cccc(Cl)c1)c1csnn1`: “inactive”.
Next, `COc1ccc(OCC(=O)OCC(=O)Nc2ccc(S(=O)(=O)N3CCCCC3)cc2)cc1`: “inactive”.
Turning to `CCN(CC)CCn1cnc2c1c(=O)n(CCOC(=O)c1cc(OC)c(OC)c(OC)c1)c(=O)n2C`, the Potency result is “inactive”.
Next, `Cc1cc(C(=O)CC#N)c(C)n1CC(F)(F)F`: “inactive”; `Cc1cccc(NC(=O)N2CCCCCC2)c1C`: “inactive”; `CCCC(=O)NC(C)C(c1cccs1)N1CCN(c2ccccc2)CC1` (centres undefined): “inactive”.
Next, `CC1(C(=O)NS(=O)(=O)c2ccc3ccccc3c2)CCN1C(=O)C1(c2ccc(Cl)cc2)CCC1` (centres undefined): “inactive”; `COc1ccc(CNC(=O)CSc2n[nH]c(N)n2)cc1OC`: “inactive”; `CCN1CCN(C(c2ccc(C)cc2)c2c(O)cc(C)n(Cc3ccco3)c2=O)CC1` (centres undefined): “inactive”.
Next, `Cc1ccc(C(=O)N/C(=C/c2cccnc2)C(=O)O)cc1`: “inactive”; `Cc1ccc(S(=O)(=O)N2CCN(c3ncnc4ccccc34)CC2)cc1`: 820 nM (active) and 1.26 µM (active).
On to `COc1ccc(CC(NC(C)=O)C(=O)N2CCN(C(=O)Nc3cccc(Cl)c3)CC2)cc1OC` (centres undefined), for which the Potency result was “inactive”.
As to `COc1ccc(N2C(=O)c3ccccc3NC2c2ccc(OC)c(CN3CCOCC3)c2)cc1` (centres undefined), the Potency entry was “inactive”.
Next, `COc1ccc(OC)c(NC(=O)CN2CCCN(Cc3cc(C)ccc3C)S2(=O)=O)c1`: 18.4 µM (active); `COc1ccc(S(=O)(=O)Nc2ccccc2C(=O)N2CCCC2)cc1C`: “inactive”.
Next, `CCC1Nc2ncnc(N3CCN(c4ccccc4)CC3)c2N(Cc2ccc(Cl)cc2)C1=O` (centres undefined): 20.6 µM (active).
As for `Cc1cc(C(=O)NNC(=O)CCC2CCCCC2)c(C)o1`, the Potency entry is “inactive”.
On to `COC(=O)c1ccc(COC(=O)c2cnc(Cl)c(Cl)c2)cc1`, for which the Potency entry is “inactive”.
As for `Cc1cc(C)c(NC(=O)CN2CCCCCC2)c(C)c1`, the Potency result is “inactive”.
Regarding `CCn1cc(C(=O)NCc2ccccc2)c(=O)c2cc(S(=O)(=O)N3CCCCC3)ccc21`, the Potency was 7.31 µM (active).
Next, `Cc1ccc2c(c1)N(C(=O)Nc1ccc(Br)cc1F)CCO2`: “inactive”; `O=C(O)c1cc(S(=O)(=O)N(Cc2ccccc2)c2cccc(C(F)(F)F)c2)ccc1Cl`: “inactive”; `CCCNC(=O)c1ccc(Cl)c(Cl)c1`: “inactive”.
In the case of `O=C(CN1C(=O)S/C(=C\c2ccccc2F)C1=O)NCCCn1ccnc1` it was “inactive”; in that of `COc1cccc(NC(=O)CCNS(=O)(=O)c2ccc3c(c2)oc(=O)n3C)c1`, “inactive”.
Next, `CCOc1ccc2[nH]c(=O)c(CN(CCCO)C(C)=O)cc2c1`: “inactive”; `Cc1ccc(-c2nnc3c4ccccc4c(C)nn23)cc1NC(=O)c1cccc(Br)c1`: “inactive”; `COc1ccc(-n2nc3c(c2NC(=O)c2ccc(N4C(=O)CCC4=O)cc2)CSC3)cc1`: “inactive”.
As for `O=C(O)CSCc1nc2ccccc2s1`, the Potency result is “inactive”.
In the case of `CCCC(=O)Nc1cc(OCC)c(NC(=O)NC2CCCCC2)cc1OCC` it was “inactive”.
Next, `Cc1ccc(OC(=O)c2cc3ccccc3o2)cc1`: “inactive”; `CCOc1ccccc1NC(=S)C(=C([O-])c1ccc2c(c1)OCCO2)[n+]1ccc(CC)cc1`: 18.4 µM (active).
For the compound `CCOC(=O)C1CCN(C(=O)/C=C/c2cc(OC)c(OC)c(OC)c2)CC1`, the Potency entry was “inactive”.
Turning to `CC(=O)c1ccc(S(=O)(=O)N2CCC(Oc3ccc(-n4cnnn4)cc3)CC2)cc1`, the Potency result is “inactive”.
Next, `C=CCC[C@H](Cc1ccc(F)cc1)C(=O)OC[C@@H](Cc1c[nH]c2ccccc12)NC(=O)[C@H](CC=C)CC(=O)N[C@H](CO)Cc1ccccc1`: 20.6 µM (active); `CC(C)NC(=O)c1ccccc1S(=O)c1ccccc1C#N` (centres undefined): “inactive”; `CCCCN(CC)CCCNC(=O)c1ccc(CSc2nc3ccncc3[nH]2)cc1`: “inactive”.
Next, `COCCNC(=O)CSc1nc2sccc2c(=O)n1-c1ccccc1`: “inactive”; `Cc1noc(C)c1/C=N/Nc1ccc2ccccc2n1`: “inactive”.
In the case of `Cc1cnc(CNc2cc(-c3c(C)noc3C)ncn2)cn1` it was “inactive”; in that of `c1ccc2c(Nc3ccncc3)nc(-c3ccc4c(c3)OCO4)nc2c1`, 14.6 µM (active); in that of `Cc1cnc(NC(=O)CSc2nnc(-c3ccccc3)n2Cc2ccccc2)s1`, “inactive”.
On to `CCCOc1ccc(C(=O)C(CCC(CNCC)C(=O)c2ccc(OCCC)cc2)CNCC)cc1` (centres undefined), for which the Potency was 0.92 µM (active).
In the case of `COc1ccc([C@H]2CC(=O)C=C(/C=C/c3ccccc3)C2)cc1`, the Potency result is “inactive”.
Consider `O=C1NC(c2ccccc2)Oc2ccccc21` (centres undefined), for which the Potency result was “inactive”.
In the case of `Clc1ccc(CN2CCCCCC2)cc1Cl` it was “inactive”; in that of `Cc1cc(C)c(OCC(=O)N/N=C/c2ccco2)c(C)c1`, 16.4 µM (active); in that of `COc1cccc(N=c2oc3c(C)ncc(CO)c3cc2C(N)=O)c1`, “inactive”.
Next, `CCc1nc(-c2cc(S(=O)(=O)N3CCN(c4ccc(OC)cc4)CC3)ccc2OC)no1`: “inactive”; `Cc1oc(C)c(C(=O)NCCCC(=O)O)c1C(=O)NCCCC(=O)O`: “inactive”; `Cc1ccc(CSc2nc(-c3ccccc3)c(C#N)c(=O)[nH]2)cc1`: “inactive”.
Take `C#CCOCCOCCOCCNc1nc(N2CCN(C(=O)[C@H](Cc3ccc(O)cc3)n3cc(C(N)CC(C)C)nn3)CC2)nc(N2CCN(C(=O)[C@H](CCC(=O)O)n3cc(C(N)[C@H](C)CC)nn3)CC2)n1` (some centres undefined): the Potency entry is “inactive”.
In the case of `COc1ccccc1NC(=O)C(CC(=O)O)Cc1cc(C)cc(C)c1` (centres undefined), the Potency entry is “inactive”.
`N#Cc1cccc(CN2CCC(=O)N(CCO)CC2)c1`: the Potency result was “inactive”.
In the case of `O=C(NC1=CC(=O)c2ccccc2C1=O)c1ccccc1` it was 1.16 µM (active); in that of `Cc1ccc(OCC(=O)NCCCNC(=O)c2cccnc2)cc1C`, “inactive”.
In the case of `Cn1c(SCC(=O)Nc2cccc(O)c2)nnc1-c1ccc(S(=O)(=O)N2CCOCC2)cc1` it was “inactive”; in that of `O=C(COC(=O)c1ccc(F)cc1)NCC1COc2ccccc2O1` (centres undefined), “inactive”; in that of `CN1CN(C)c2ccc([N+](=O)[O-])c3cccc1c23`, “inactive”.
Next, `COc1ccc2nc(N3CCN(C(=O)c4ccc([N+](=O)[O-])o4)CC3)sc2c1`: 20.6 µM (active); `Cc1ccc2nc(SC(C)C(=O)NCc3ccco3)[nH]c2c1` (centres undefined): “inactive”.
Take `CCn1c(SCC(=O)NCC2CCCO2)nc2cc(S(=O)(=O)N3CCCCC3)ccc21` (centres undefined): the Potency result is “inactive”.
Next, `CCOC(=O)c1ccc(CSc2nnc3cc(C)c4ccccc4n23)cc1`: 20.6 µM (active); `Cc1ccccc1-n1nc(C)c2c1N=C1C(Cl)=CC(Cl)=CN1C2c1ccc(C(=O)O)cc1` (centres undefined): “inactive”; `Nc1c(C(=O)Nc2ccc3c(c2)OCCO3)nnn1Cc1ccccc1`: “inactive”.
In the case of `O=C(NCc1ccc(F)cc1)C1CCC(CNc2c(N3CCOCC3)c(=O)c2=O)CC1` (centres undefined) it was “inactive”; in that of `CC12CN(NC(=O)c3ccc(Cl)cc3)C3(C#N)CC1CCC23C` (centres undefined), “inactive”; in that of `Cc1ccccc1OCC(=O)Nc1c(C(=O)Nc2ccccc2F)oc2ccccc12`, “inactive”.
For the compound `CS(=O)(=O)N1CCN(C(=O)c2cc3ccccc3oc2=O)CC1`, the Potency result is “inactive”.
On to `O=C(Nc1ccccc1C(=O)N1CCOCC1)c1ccc(Cl)cc1`, for which the Potency result is “inactive”.
With `COc1ccc2[nH]cc(CCNc3nc(-c4cccc(NS(C)(=O)=O)c4)nc4ccccc34)c2c1`, the Potency was 13 µM (active).
Consider `COc1ccc(C2C3=C(CCCC3=O)N(CC(=O)O)C3=C2C(=O)CCC3)cc1`, for which the Potency result is “inactive”.
For the compound `O=C(CCc1ccc(S(=O)(=O)N2CCOCC2)cc1)NN=C1CCCCCCC1`, the Potency entry was “inactive”.
Turning to `CNC(=O)/C(C#N)=C/c1c(F)cccc1Cl`, the Potency is 9.2 µM (active).
In the case of `Cc1ccc(Nc2cc(=O)n(C3CCCCC3)c(=O)[nH]2)cc1C` it was “inactive”.
For `CC(C(=O)Nc1ccccc1-c1ccccc1)N1CCOCC1` (centres undefined), the Potency entry is “inactive”.
On to `O=C1c2ccccc2S(=O)(=O)N1Cc1c(F)cccc1Cl`, for which the Potency result was “inactive”.
Next, `CCCOc1ccc(Cc2c(O)nc(N)[nH]c2=O)cc1C`: “inactive”.
`CCC(=O)/C(=C(/O)c1ccccc1)c1nc2ccccc2[nH]1`: the Potency entry is “inactive”.
In the case of `COc1ccc(C(CCNCc2ccccc2F)c2ccc(F)cc2)cc1` (centres undefined) it was 13 µM (active); in that of `O=C(Nc1cc(S(=O)(=O)N2CCOCC2)ccc1N1CCOCC1)c1c(F)cccc1Cl`, “inactive”; in that of `C=CC(=O)c1ccc2ccccc2c1`, 2.31 µM (active).
In the case of `C#CCOCCOCCOCCNc1nc(N2CCN(C(=O)[C@H](CCC(=O)O)n3cc(CN)nn3)CC2)nc(N2CCN(C(=O)[C@H](CCC(=O)O)n3cc(CN)nn3)CC2)n1` it was “inactive”; in that of `COc1ccc2[nH]c(=O)c(-c3noc(-c4ccc(F)cc4)n3)cc2c1`, “inactive”.
`C[C@H](CO)N1C[C@H](C)[C@@H](CN(C)Cc2ccc3c(c2)OCO3)OCc2cnnn2CCCC1=O`: the Potency result is “inactive”.
Next, `COc1cc(C2C3=C(CCCC3=O)OC3=C2C(=O)CCC3)ccc1OCC(=O)Nc1ccccc1`: “inactive”; `Cc1cnc(NC(=O)CSc2c(Cl)cccc2Cl)s1`: 13 µM (active).
On to `COc1cccc(CNC(C)C(=O)Nc2ccc(S(=O)(=O)N3CCCC3)cc2)c1` (centres undefined), for which the Potency entry was “inactive”.
Next, `CC(Oc1ccc2ccccc2c1)C(=O)NNC(=S)NC(=O)c1ccco1` (centres undefined): 16.4 µM (active); `CCC1CCC/C1=N\NC(=O)c1ccc(Cl)cc1` (centres undefined): “inactive”; `CCOC(=O)c1oc2c(CN3CCN(CCO)CC3)c(O)c(CC)cc2c(=O)c1-c1nc2ccccc2s1`: “inactive”.
